Assay [1] is described as follows: qHTS assay to identify aromatase inhibitors - cell viability counter screen (AID 743084).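 Also: cells stimulated with testosterone during compound exposure; nearly all actives have a fitted effect of over 55% in size.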 In general terms: In qHTS, concentration-response curves come from the screen itself.
Assay [2] has as its target Aryl hydrocarbon receptor (Homo sapiens) (UniProt P35869). As to the kind of experiment: qHTS assay to identify small molecule that activate the aryl hydrocarbon receptor (AhR) signaling pathway (AID 743085). Also: nearly all actives have a fitted effect of over 15% in size. Also: potency is read from the fitted curve at half-maximal effect.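 As to activation: HG2L7.5c1 human HepG2 liver cells with stably integrated DRE-driven firefly reporter; series mostly up to about 70 µM.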 The essentials: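 HepG2 cells stably carrying a 20-DRE firefly luciferase reporter (HG2L7.5c1) treated with compound for 24 hr at 37C. Luciferase read by ONE-Glo luminescence, with CellTiter-Fluor viability read first.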

Assay [3] in a line: qHTS assay to identify small molecule that activate the aryl hydrocarbon receptor (AhR) signaling pathway - cell viability counter screen (AID 743086). Also: series mostly up to about 70 µM; nearly all actives have a fitted effect of over 45% in size. In a few lines:
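HepG2-AhR-luc (HG2L7.5c1) cells, 4000/well, were preincubated 5 h at 37C, exposed to compound in qHTS format for 24 hr at 37C, then given CellTiter-Fluor for 30 min; viability was read as fluorescence in the reporter wells.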

The target of assay [4] is Peroxisome proliferator-activated receptor gamma (Homo sapiens) (UniProt P37231). Put plainly: qHTS assay to identify small molecule agonists of the peroxisome proliferator-activated receptor gamma (PPARg) signaling pathway (AID 743094; active = well fitted activation curve with a large enough effect in the signal ratio in the repeat runs, not every such curve was filed as active; the % refers to the signal ratio). The essentials:
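Cells from the PPARg UAS-bla HEK293H line are plated and incubated 5 h at 37C. Compounds in DMSO are pinned in and left 17 h at 37C. LiveBLAzer B/G substrate is then added for 1 h at room temperature before fluorescence is measured.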

The target is the same in assay [5]. Put plainly: qHTS assay to identify small molecule antagonists of the peroxisome proliferator-activated receptor gamma (PPARg) signaling pathway (AID 743191; calls by dose curve; also: series mostly up to about 63 µM; nearly all actives have a fitted effect of over 30% in size). The essentials: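 GeneBLAzer PPARg UAS-bla HEK293H cells carrying a UAS-driven beta-lactamase reporter were plated at 3000 cells/well, preincubated 5 h at 37C, then given compound for 17 h at 37C; LiveBLAzer B/G FRET substrate was read after 1 h at room temperature.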

Assay [6] can be described thus: qHTS assay for small molecule agonists of the antioxidant response element (ARE) signaling pathway (AID 743202; active = well fitted activation curve with a large enough effect in the signal ratio in the repeat runs, not every such curve was filed as active; the % refers to the signal ratio; also: potency is read from the fitted curve at half-maximal effect). In a few lines: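 Steps: seed ARE-bla HepG2 cells (2,000/well); incubate 5 h at 37 C; add compounds by pin tool; incubate 16 h at 37 C; add FRET substrate; read fluorescence after 2 h at RT.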
Assay [7] can be described thus: qHTS assay for small molecule agonists of the antioxidant response element (ARE) signaling pathway - cell viability counter screen (AID 743203; calls by dose curve; also: nearly all actives have a fitted effect of over 55% in size). In a few lines: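 Cytotoxicity was tested in parallel with the ARE reporter screen. ARE-bla HepG2 cells were exposed to compounds for 16 hrs, and viability was taken from CellTiter-Glo luminescence.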
The nature of assay [8]: qHTS assay for small molecule activators of the heat shock response signaling pathway - cell viability counter screen (AID 743209). Also: nearly all actives have a fitted effect of over 50% in size. In a few lines: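 Cytotoxicity counter screen run in parallel with the HSE beta-lactamase reporter, using the same wells. HeLa HSE-bla cells received compound for 5 h at 37 C; ATP-based CellTiter-Glo luminescence was measured after 30 min at room temperature.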

A short description of assay [9]: qHTS assay for small molecule activators of the heat shock response signaling pathway (AID 743210; active = well fitted activation curve with a large enough effect in the signal ratio in the repeat runs, with a control signal flat, not every such curve was filed as active; the % refers to the signal ratio;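 also: HeLa cells with beta-lactamase reporter driven by heat shock elements; series mostly up to about 63 µM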). The essentials: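 Activation of heat shock element-controlled beta-lactamase expression is measured in HeLa cells by LiveBLAzer FRET fluorescence, with compound exposure lasting 5 h at 37 C and substrate loading 2.5 h at room temperature.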
Assay [10] is described as follows: qHTS assay to identify small molecule agonists of the peroxisome proliferator-activated receptor delta (PPARd) signaling pathway - cell viability counter screen (AID 743211). Also: nearly all actives have a fitted effect of over 55% in size. The essentials: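 PPARd-bla HEK293H cells (3000/well) were pre-incubated 5 h at 37 C, then exposed to compound for 17 h at 37 C. After 2 h with LiveBLAzer substrate, CellTiter-Glo was added to the same wells; luminescence read after 30 min at room temperature.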

Assay [11] concerns the target Peroxisome proliferator-activated receptor delta (Homo sapiens) (UniProt Q03181). Put plainly: qHTS assay to identify small molecule agonists of the peroxisome proliferator-activated receptor delta (PPARd) signaling pathway (AID 743212; calls by dose curve). The essentials:
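Cells expressing a UAS-driven beta-lactamase reporter (PPARd-bla HEK293H) were given test compounds after a 5 h settle and kept at 37 C. Reporter activity was then measured as FRET fluorescence using LiveBLAzer B/G substrate.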

Assay [12] is described as follows: qHTS assay to identify small molecule antagonists of the peroxisome proliferator-activated receptor delta (PPARd) signaling pathway - cell viability counter screen (AID 743213). Also: nearly all actives have a fitted effect of over 50% in size. In a few lines:
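Cytotoxicity counter screen: CellTiter-Glo luminescence read 30 min after addition, in the same wells as the reporter assay. There, PPARd UAS-bla HEK293H cells (3000/well) were treated 17 h at 37 C with compound and 300 nM L165041.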

In assay [13] the target is Peroxisome proliferator-activated receptor delta (Homo sapiens) (UniProt Q03181). Put plainly: qHTS assay to identify small molecule antagonists of the peroxisome proliferator-activated receptor delta (PPARd) signaling pathway (AID 743215; active = well fitted inhibition curve with a large enough effect in the signal ratio in the repeat runs, not every such curve was filed as active; the % refers to the signal ratio;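 also: cells stimulated with agonist L165041 at 300 nM final during compound exposure; series mostly up to about 62 µM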). The essentials:
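Cells: HEK293H with a UAS-driven beta-lactamase reporter responsive to PPARd. Compounds were co-added with L165041 (300 nM, final) and incubated 17 h at 37 C before a 2 h room-temperature FRET substrate step and fluorescence reading.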

A short description of assay [14]: qHTS assay to identify small molecule antagonists of the farnesoid-X-receptor (FXR) signaling pathway - cell viability counter screen (AID 743221; active = well fitted cell-killing curve with a large enough effect in the repeat runs, not every such curve was filed as active; also: nearly all actives have a fitted effect of over 50% in size; also: potency is read from the fitted curve at half-maximal effect). The essentials:
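GeneBLAzer FXR-UAS-bla HEK 293T cells, compound plus chenodeoxycholic acid (50 uM final), 16 h at 37 C. CellTiter-Glo added to the same wells after the beta-lactamase read; luminescence read after 30 min at room temperature as viability.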

For assay [15], the target named is Vitamin D3 receptor (Homo sapiens) (UniProt P11473). Put plainly: qHTS assay to identify small molecule agonists of the vitamin D receptor (VDR) signaling pathway (AID 743222; calls by dose curve). In a few lines: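 Cells carrying a VDR-driven beta-lactamase reporter are seeded at 2,000 per well and rested 4 h. Compounds in DMSO are added for 16 h at 37C, and FRET substrate fluorescence is measured after 2 h at room temperature.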

Assay [16] shares this target. As to the kind of experiment: qHTS assay to identify small molecule antagonists of the vitamin D receptor (VDR) signaling pathway (AID 743223; active = well fitted inhibition curve with a large enough effect in the signal ratio in the repeat runs, not every such curve was filed as active; the % refers to the signal ratio). The essentials: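 VDR-bla cells were treated with compound plus 3 nM final 1alpha,25-dihydroxyvitamin D3 for 16 h at 37C. Beta-lactamase reporter read by B/G FRET substrate fluorescence after 2 h at room temperature. qHTS format.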

Assay [17] can be described thus: qHTS assay to identify small molecule antagonists of the peroxisome proliferator-activated receptor gamma (PPARg) signaling pathway - cell viability counter screen (AID 743194). Also: nearly all actives have a fitted effect of over 55% in size. The essentials: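 PPARg-UAS-bla HEK293H cells were plated, rested 5 h at 37 C, then treated with compounds plus rosiglitazone (50 nM final) for 17 h at 37 C; viability was then read by CellTiter-Glo luminescence after 30 min at room temperature.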

A short description of assay [18]: qHTS assay to identify small molecule agonists of the farnesoid-X-receptor (FXR) signaling pathway - cell viability counter screen (AID 743218). Also: nearly all actives have a fitted effect of over 45% in size. In a few lines:
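Cells were seeded, left 5 h at 37 C and 5% CO2, then dosed with compound in DMSO for 16 h. After the beta-lactamase FRET read, CellTiter-Glo was added and luminescence measured 30 min later.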

Assay [19] has as its target Bile acid receptor (Homo sapiens) (UniProt Q96RI1). Put plainly: qHTS assay to identify small molecule agonists of the farnesoid-X-receptor (FXR) signaling pathway (AID 743220; active = well fitted activation curve with a large enough effect in the signal ratio in the repeat runs, not every such curve was filed as active; the % refers to the signal ratio). In a few lines:
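FXR-UAS-bla HEK 293T cells carrying a UAS-driven beta-lactamase reporter were plated for 5 h at 37C/5% CO2, then exposed to DMSO-dissolved Tox21 10K compounds for 16 h at 37C. A LiveBLAzer B/G FRET substrate was loaded for 2 h at room temperature before fluorescence reading.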

The target is the same in assay [20]. Put plainly: qHTS assay to identify small molecule antagonists of the farnesoid-X-receptor (FXR) signaling pathway (AID 743217; active = well fitted inhibition curve with a large enough effect in the signal ratio in the repeat runs, not every such curve was filed as active; the % refers to the signal ratio). In a few lines: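 Cells carrying a UAS-driven beta-lactamase reporter (GeneBLAzer FXR-UAS-bla HEK 293T) were plated and rested 5 h at 37 °C. Compounds in DMSO were added alongside chenodeoxycholic acid agonist at 50 uM final and left 16 h at 37 °C before FRET substrate readout.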

Results filed as inconclusive are left out. Calls of active or inactive are those of the source. Unless noted, calls follow the shape of the dose curve; as a rule, active = well fitted curve in the direction sought with a large enough effect in the repeat runs; inconclusive = weak or mixed curves; inactive = no such curve, though single readings can be large; an effect the other way counts as inactive or inconclusive.

Peroxisome proliferator-activated receptor gamma (Homo sapiens), sequence (P37231 whole entry, looked up): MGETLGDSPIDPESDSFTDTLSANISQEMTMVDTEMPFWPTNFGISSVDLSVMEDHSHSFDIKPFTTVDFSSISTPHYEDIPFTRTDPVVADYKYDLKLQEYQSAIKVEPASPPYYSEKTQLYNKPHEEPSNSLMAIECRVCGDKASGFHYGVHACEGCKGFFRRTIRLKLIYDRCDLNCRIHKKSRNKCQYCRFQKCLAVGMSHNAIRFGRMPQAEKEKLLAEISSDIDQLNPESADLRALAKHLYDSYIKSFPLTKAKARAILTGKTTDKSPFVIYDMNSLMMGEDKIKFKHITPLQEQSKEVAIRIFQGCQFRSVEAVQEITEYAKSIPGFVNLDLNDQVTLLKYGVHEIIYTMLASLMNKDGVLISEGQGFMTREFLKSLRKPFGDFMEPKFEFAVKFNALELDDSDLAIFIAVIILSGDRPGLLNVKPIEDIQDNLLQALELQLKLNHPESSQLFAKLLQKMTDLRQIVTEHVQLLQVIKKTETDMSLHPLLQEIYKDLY
Peroxisome proliferator-activated receptor delta (Homo sapiens), sequence (Q03181 whole entry, looked up): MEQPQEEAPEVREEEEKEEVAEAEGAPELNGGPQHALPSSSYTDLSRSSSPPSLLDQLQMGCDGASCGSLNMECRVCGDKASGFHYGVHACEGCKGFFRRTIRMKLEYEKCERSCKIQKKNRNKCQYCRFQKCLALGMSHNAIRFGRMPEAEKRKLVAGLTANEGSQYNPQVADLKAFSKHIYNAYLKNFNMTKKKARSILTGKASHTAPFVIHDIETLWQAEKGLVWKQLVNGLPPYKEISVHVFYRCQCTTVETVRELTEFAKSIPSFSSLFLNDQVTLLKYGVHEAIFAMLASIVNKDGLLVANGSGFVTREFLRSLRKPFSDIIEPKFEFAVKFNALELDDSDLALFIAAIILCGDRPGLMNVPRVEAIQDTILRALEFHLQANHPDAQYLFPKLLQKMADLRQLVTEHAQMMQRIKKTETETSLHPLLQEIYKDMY
Vitamin D3 receptor (Homo sapiens), sequence (P11473 whole entry, looked up): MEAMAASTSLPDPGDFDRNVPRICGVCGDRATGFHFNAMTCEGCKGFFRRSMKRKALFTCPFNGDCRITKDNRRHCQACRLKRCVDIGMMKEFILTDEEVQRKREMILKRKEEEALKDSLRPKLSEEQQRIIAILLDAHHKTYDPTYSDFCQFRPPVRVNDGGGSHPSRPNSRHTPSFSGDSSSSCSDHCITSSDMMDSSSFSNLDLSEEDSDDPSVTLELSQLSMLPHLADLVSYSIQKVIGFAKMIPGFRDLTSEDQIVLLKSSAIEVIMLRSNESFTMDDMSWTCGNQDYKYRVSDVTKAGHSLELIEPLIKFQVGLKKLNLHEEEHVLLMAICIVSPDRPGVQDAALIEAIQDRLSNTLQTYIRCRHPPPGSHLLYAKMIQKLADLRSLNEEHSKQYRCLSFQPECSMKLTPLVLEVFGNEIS
Bile acid receptor (Homo sapiens), sequence (Q96RI1 whole entry, looked up): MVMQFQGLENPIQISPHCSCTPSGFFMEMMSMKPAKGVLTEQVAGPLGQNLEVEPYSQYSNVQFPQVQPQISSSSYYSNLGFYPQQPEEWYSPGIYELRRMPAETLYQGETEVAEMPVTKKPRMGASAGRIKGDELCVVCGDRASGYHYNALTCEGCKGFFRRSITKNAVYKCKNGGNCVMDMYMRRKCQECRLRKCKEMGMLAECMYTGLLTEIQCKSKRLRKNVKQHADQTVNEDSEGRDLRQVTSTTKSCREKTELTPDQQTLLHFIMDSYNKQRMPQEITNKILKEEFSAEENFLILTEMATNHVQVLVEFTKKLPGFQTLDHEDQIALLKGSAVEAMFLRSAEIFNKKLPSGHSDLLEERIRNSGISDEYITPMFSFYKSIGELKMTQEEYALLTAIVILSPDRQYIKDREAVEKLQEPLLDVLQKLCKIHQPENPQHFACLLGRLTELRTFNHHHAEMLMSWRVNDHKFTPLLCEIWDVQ
Aryl hydrocarbon receptor (Homo sapiens), sequence (P35869 whole entry, looked up): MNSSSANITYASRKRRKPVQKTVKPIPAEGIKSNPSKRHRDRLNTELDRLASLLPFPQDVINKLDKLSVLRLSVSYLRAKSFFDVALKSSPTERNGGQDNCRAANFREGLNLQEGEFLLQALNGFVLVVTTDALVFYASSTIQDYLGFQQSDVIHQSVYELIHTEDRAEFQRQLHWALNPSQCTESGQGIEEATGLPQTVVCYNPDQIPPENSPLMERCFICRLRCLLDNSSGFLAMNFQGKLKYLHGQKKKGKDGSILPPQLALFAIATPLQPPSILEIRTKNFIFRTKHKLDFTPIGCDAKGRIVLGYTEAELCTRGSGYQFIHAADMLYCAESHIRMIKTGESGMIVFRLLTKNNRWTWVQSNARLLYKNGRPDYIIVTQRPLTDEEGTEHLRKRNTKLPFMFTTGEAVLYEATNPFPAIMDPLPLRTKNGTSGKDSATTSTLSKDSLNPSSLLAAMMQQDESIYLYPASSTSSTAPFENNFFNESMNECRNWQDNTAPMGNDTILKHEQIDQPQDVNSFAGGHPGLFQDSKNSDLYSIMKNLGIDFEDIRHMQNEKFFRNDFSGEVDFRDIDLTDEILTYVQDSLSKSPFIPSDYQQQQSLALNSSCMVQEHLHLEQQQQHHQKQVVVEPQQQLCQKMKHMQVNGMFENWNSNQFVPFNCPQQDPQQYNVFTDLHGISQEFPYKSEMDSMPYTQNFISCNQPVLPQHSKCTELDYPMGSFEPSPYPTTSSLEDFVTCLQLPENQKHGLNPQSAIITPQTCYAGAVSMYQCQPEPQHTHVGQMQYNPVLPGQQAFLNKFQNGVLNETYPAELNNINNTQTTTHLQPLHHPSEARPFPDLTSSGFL

Turning to `NCC(=O)O`, the Potency entry in assay [1], in [2], in assay [3], in [4], in [5] and in assay [6] was “inactive” each time. Moreover, the Potency entry in assay [7], in [8], in assay [9], in [10], in assay [11] and in [12] was “inactive” each time. For the same compound, the Potency entry in assay [13], in assay [14] and in [15] was “inactive” throughout. Besides, the compound was called inactive in [16].

Regarding `O=CC1CC=CCC1` (stereo not drawn), the Potency result in assay [1], in [2], in [3], in [4], in assay [17] and in assay [6] was “inactive” each time. For the same compound, the Potency entry in assay [7], in assay [8], in [9], in assay [10], in [11] and in assay [12] was “inactive” in each case. For the same compound, the Potency entry in assay [13], in assay [18], in assay [19], in assay [14] and in assay [15] was “inactive” throughout.

With `C=C(C)C(=O)OCCOCC`, the Potency entry in [1], in assay [2], in assay [3], in [4], in assay [17] and in [6] was “inactive” in each case. The Potency entry in [7], in [8], in assay [9], in assay [10], in assay [11] and in assay [12] was “inactive” each time. For the same compound, the Potency entry in assay [13], in [18] and in assay [14] was “inactive” each time.

With `CCCCCCCN`, the Potency result in [1], in assay [2], in [3], in [4], in assay [17] and in assay [6] was “inactive” throughout. Further, the Potency result in assay [7], in [8], in assay [10], in [11], in [12] and in assay [19] was “inactive” each time. In addition, the Potency result in assay [14] and in assay [15] was “inactive” each time. For the same compound, in assay [16], the outcome was inactive.

Take `C#CCN(C)CCCOc1ccc(Cl)cc1Cl`: the Potency result in assay [1], in assay [3], in [4], in [5], in assay [7] and in assay [9] was “inactive” in each case. Also, the Potency result in assay [10], in assay [11], in assay [12], in assay [20], in [18] and in [19] was “inactive” in each case. The Potency entry in assay [14] and in [15] was “inactive” in each case. For the same compound, the Potency in assay [2] was 23.7 µM (active); in [6] it was 15 µM (active). The compound was classed as inactive in assay [16].

Consider `CCN(CC)CCOC(=O)C(Cc1cccc2ccccc12)CC1CCCO1` (stereo not drawn), for which the Potency entry in [1], in [2], in assay [3], in [4], in [5] and in assay [6] was “inactive” each time. For the same compound, the Potency result in assay [7], in [8], in assay [9], in [10], in assay [12] and in assay [18] was “inactive” throughout. Besides, the Potency result in assay [14] and in assay [15] was “inactive” each time.

Take `CCC(Cl)CCC(Cl)C(Cl)CC(Cl)C(Cl)C(Cl)CCl` (stereo not drawn): the Potency result in assay [1], in assay [2], in assay [3], in assay [4], in assay [5] and in assay [7] was “inactive” throughout. Moreover, the Potency entry in assay [8], in [11], in [20], in [18], in assay [19] and in assay [14] was “inactive” throughout.

`CC1=CC[C@H](C(C)C)C=C1`: the Potency entry in assay [1], in assay [2], in assay [3], in assay [4], in assay [17] and in assay [7] was “inactive” throughout. Further, the Potency entry in assay [8], in assay [9], in assay [12] and in [18] was “inactive” throughout. The values for the Potency in [6] and in assay [14] were 54.5 µM (active) and 49 µM (active), respectively.

The values above are taken from PubChem BioAssay (Tox21).
